Bioassay records: PubChem BioAssay, several laboratories
HSF1 inh – HSF1 inhibition; activity change, negative = inhibition, % at 7.5 µM (by protocol); NIH3T3-HGL HSE-luciferase, MG132-induced, luminescence 8 h; stronger effect = lower value; hit rate 0.77% among 300,000;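 active = more than half of replicate wells show activity change below -50%, luminescence cut by over half; inconclusive = some wells, but at most half, below -50%; inactive = no replicate well below -50%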;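 also: luciferase reports HSF-1 transcriptional activity via heat shock element; 0% = median of DMSO wells and -100% = zero luminescence signal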
LMP1 NFkB inh – inhibitors of Epstein-Barr LMP1-induced NF-kappaB reporter; LMP1-induced NF-kappaB luciferase reporter cells, luminescence; inhibition, % at 12.5 µM; hit rate 0.69% among 350,000; AID 504558; in the data active = inhibition above about 41%; inconclusive = no clear call, values can overlap the other calls;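 also: 0% = neutral control wells and 100% = reference inhibitor control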
TWEAK Fn14 block – inhibitors of TWEAK-Fn14 interaction signaling; hit rate 2% among 360,000; TWEAK-stimulated Fn14 reporter cells, luciferase luminescence, 8 h; inhibition, % at 10 µM; in the data active = inhibition above about 50%
TROY NFkB inh – inhibitors of TROY-dependent NF-kB signaling | Q293 LMP1-TROYcd NF-kB luciferase reporter, 4 h | inhibition, % at 10 µM | hit rate 0.98% among 360,000 | AID 1347056;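 active = compounds whose plate-normalised and pattern-corrected inhibition of the luciferase reporter signal at the single screening dose is 50% or more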
LGR2 antag – inhibitors of bursicon-induced Drosophila LGR2 receptor cAMP signaling | HEK293 LGR2, CRE-luciferase, bursicon-stimulated, 4 h | inhibition, % at 9.99 µM | hit rate 0.35% among 380,000 | AID 720647;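 active = drop in luminescence signal, shown as inhibition above about 50% in the replicate tests, limit read from the data, passing the limit was not always enough; inconclusive = probably only some replicates passing the limit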;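 also: agonist challenge used bursicon conditioned medium at about half maximal strength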
HSF-1 act – increases HSF-1 driven luciferase reporter signal. NIH3T3-HGL HSF-1 luciferase reporter, MG132, 8 h; 100% = twice DMSO control signal. activation, % at 9 µM. hit rate 1.7% among 300,000. AID 504408;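 active = mean replicate activation of at least 50% with a set share of replicates each reaching 50%; inconclusive = only one of those two conditions met; inactive = mean below 50% and too few replicates reaching it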;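 also: 0% = median of the neutral control wells and 100% = twice that signal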
* marks the source's active call; other numbers are inactive results; ? = inconclusive; · = not tested or not shown. Compounds with a hit are over-represented: about 3.6% of the library has one in this group of screens.

SMILES	HSF1 inh	LMP1 NFkB inh	TWEAK Fn14 block	TROY NFkB inh	LGR2 antag	HSF-1 act
Cc1ccc(S(=O)(=O)CCC(=O)OCC(=O)NC(=O)c2ccccc2)cc1	-8.9	-0.8	8.5	-6.6	2.8	-1.9
CC(C(=O)NC1CCCc2ccccc21)N1CCN(c2ccc(F)cc2)CC1 (configuration not stated)	0.4	8.8	13.5	12.5	9.9	11.8
COc1ccc(CC2(CO)CCN(Cc3cc4ccccc4o3)CC2)cc1	5.0	5.2	29.8	1.3	0.5	-6.8
C[C@@H]1CCCCO[C@@H](CN(C)S(=O)(=O)c2ccc(Cl)cc2)[C@H](C)CN([C@H](C)CO)C(=O)c2cc(NC(=O)CCC(F)(F)F)ccc2O1	·	·	·	·	4.3	·
Cc1ccc(C(=O)N2CCC(C(=O)NC3CCCC3)CC2)cc1	-5.9	-2.9	-7.8	10.5	-6.8	-8.7
CCC(=O)OCCNc1cc(Sc2nc3ccccc3[nH]2)c2nonc2c1[N+](=O)[O-]	·	10.5	54.5*	54.5*	7.2	·
O=C(Nc1ccn(Cc2ccccc2F)n1)c1ccc(COc2ccccc2Cl)cc1	7.9	11.8	62.2*	53.2*	·	4.0
O=c1/c(=C\c2ccc(O)cc2)sc2nc(-c3ccccc3)c(-c3ccccc3)n12	-0.8	-4.7	15.9	10.9	9.4	13.0
CCC(=O)N1c2ccc(S(=O)(=O)CCC(=O)Nc3ccc(OC)cc3OC)cc2CC1C (configuration not stated)	19.5	-11.1	0.7	2.8	-6.8	53.2*
COc1ccc(-n2nc(C(=O)NCC(=O)NCCN(C)C)c3ccccc3c2=O)c(OC)c1	-4.3	-2.1	13.5	-7.9	-1.1	-18.6
C=CCOC(=O)Nc1snnc1C	-8.3	7.2	-4.1	5.3	-17.5	-20.9
COCCn1c(C)c(C)c2c(NCCc3ccccc3)ncnc21	-73.5*	4.2	-59.1	80.2*	35.1	-75.5
CC(=O)OC1(C(C)=O)CCC2C3CC(Cl)C4=CC(=O)CCC4(C)C3CCC21C (configuration not stated)	·	3.1	-11.1	9.3	6.6	·
CC(=O)Nc1nc(-c2ccc3c(c2)CCN3C(=O)C2CC2)c(C)s1	3.2	81.7*	11.5	-23.1	5.7	6.0
O=C1C(=C(c2ccccc2)N2CCOCC2)Cc2ccccc21	·	63.5*	97.1*	33.6	107.2*	·
O=C(N/N=C\C=C\c1ccc([N+](=O)[O-])o1)c1cccs1	33.4	-67.4	-1.9	-48.2	-5.7	35.2
Clc1ccc(CNc2ncccn2)cc1	-17.3	-0.3	71.6*	13.3	8.9	-20.6
O=[N+]([O-])c1cc(C(F)(F)F)cc([N+](=O)[O-])c1NCCNC(=S)Nc1cccc(F)c1	6.7	22.7	24.2	68.5*	26.4	17.3
CCCCCCCN(c1ccccc1)[C@@H]1C[C@H]2CCCC(=O)N3CC[C@@H](C1)[C@@H]23	·	11.4	33.7	37.8	52.2*	·
N#Cc1c(-c2ccccc2)nc(SCc2ccc(Cl)cc2)[nH]c1=O	-1.0	-0.5	-14.1	51.3*	-6.6	5.9
COc1ccc(/C=N/NC(=O)c2cccc([N+](=O)[O-])c2)cc1O	-1.7	2.1	-16.2	-33.3	-25.8	4.4
Cc1ccc(NC(=O)c2ccc3nc[nH]c3c2)nc1	12.9	-3.8	26.9	-8.7	-39.3	39.2
COc1cccc(NC(=O)COc2ccccc2C(N)=O)c1	27.0	0.2	2.8	-41.3	·	71.2*
CCN1/C(=C/c2cc[n+](CCCS(=O)(=O)[O-])c3ccccc23)Sc2ccccc21	2.2	9.6	17.8	7.7	2.5	-16.1
COc1ccc(-c2c(C)nn3c(N)c(C#N)cnc23)cc1OC	-3.5	-6.1	50.4*	-5.8	·	15.6
SMILES	HSF1 inh	LMP1 NFkB inh	TWEAK Fn14 block	TROY NFkB inh	LGR2 antag	HSF-1 act
CC(=O)O[C@]1(C(C)=O)CC[C@H]2[C@@H]3C=CC4=CC(=O)C=C[C@]4(C)[C@H]3CC[C@@]21C	56.3	11.9	-18.8	1.6	2.5	109.4*
O=C(CNS(=O)(=O)Cc1ccccc1)NNc1ccccc1	·	·	3.5	55.6*	-9.2	·
C[C@@H]1CCCCO[C@@H](CN(C)Cc2ccccc2)[C@@H](C)CN([C@H](C)CO)C(=O)c2cc(NS(C)(=O)=O)ccc2O1	·	·	·	·	-3.3	·
Oc1ccc(-c2cnc3c(Nc4cccc(OC(F)(F)C(F)F)c4)nccn23)cc1	·	·	30.9	-4.5	-12.9	·
CC1CCN(C(=O)COC(=O)c2ccccc2NCCO)CC1	·	-0.2	1.2	-14.2	-1.8	·
c1ccc2c(CSc3nnc(-c4ccncc4)o3)cccc2c1	35.4	-4.5	-32.8	-18.0	·	59.3*
O=C(Nc1nccs1)C(=O)c1c[nH]c2ccccc12	12.5	-87.7	1.8	-72.9	·	51.0*
COC(=O)C1=C(C)N(Cc2cccc(C(F)(F)F)c2)C(=NCc2ccc(C(F)(F)F)cc2)NC1c1ccccc1 (configuration not stated)	·	·	·	·	14.8	·
C[C@@H]1CN([C@@H](C)CO)C(=O)c2cccc(NC(=O)CCCCCC(=O)Nc3ccccc3N)c2O[C@H]1CN(C)C(=O)Nc1ccc(F)cc1	·	·	·	·	23.7	·
CN(C)c1ccc(/C=N/N=C2/NC(=O)/C(=C/c3ccc([N+](=O)[O-])cc3)S2)cc1	·	37.0	59.6*	32.8	·	·
CCS(=O)(=O)N1CCCC(C(=O)NCCCOC)C1 (configuration not stated)	-6.4	-7.3	-12.2	-23.4	·	-10.3
Cc1cc(=O)[nH]c(SCC(=O)Nc2cccc3ccccc23)c1C#N	-2.9	-0.9	15.3	51.8*	·	-17.4
O=C(CCc1ccccc1)Nc1ccc2ccccc2n1	41.3	-2.1	0.6	-33.2	-101.0	92.3*
Cc1ccccc1N=Cc1ccc[nH]1	·	6.3	12.9	2.1	5.7	·
COc1cccc(N2C(=O)N(c3ccccc3Cl)C3CS(=O)(=O)CC32)c1 (configuration not stated)	-4.6	3.4	8.6	-40.7	·	5.5
Cc1ccc(-c2ccc(/C=C/C(=O)c3ccccc3)o2)cc1	55.0	-8.3	32.6	-29.4	·	75.9*
O=[N+]([O-])c1ccc(O)c(C=Nc2ccc3oc(Cc4ccc(Cl)cc4)nc3c2)c1	-73.5*	·	·	·	·	-77.7
S=c1[nH]cnc2scc(-c3ccc(Cl)cc3)c12	-0.2	·	26.2	67.7*	8.5	8.6
